From PubChem BioAssay
PAFAH2 FP inh = PAFAH2 enzyme inhibitors, primary screen, biochemical, fluorescence polarization, human; recombinant PAFAH2, FP-rhodamine activity probe; inhibition, % at 3.39 µM; 0.99% of 340,000 active;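 active = inhibition above the mean over all tested compounds plus 3 SD, cut at about 30% in these data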;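 also: inhibitors block probe labeling of enzyme so polarization drops; 0% = enzyme with DMSO and 100% = wells lacking PAFAH2 protein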
PAFAH1B2 FP inh = PAFAH1B2 enzyme inhibitors, primary screen, biochemical, fluorescence polarization, human; Platelet-activating factor acetylhydrolase IB subunit alpha2 (Homo sapiens), P68402; recombinant PAFAH1B2, FP-rhodamine activity probe; inhibition, % at 3.39 µM; 1.2% of 340,000 active; AID 492953, 2010;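 active = inhibition above the mean of all tested compounds plus 3 SD, cut at about 24% in these data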;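 also: 0% = enzyme with DMSO and 100% = wells lacking PAFAH1B2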
PP5 primary = PP5 phosphatase inhibitors, primary screen, biochemical, fluorescence | Serine/threonine-protein phosphatase 5 (Homo sapiens), P53041 | purified PP5c, OMFP substrate fluorescence | inhibition, % at 6.7 µM | 0.18% of 320,000 active | AID 1987, 2009;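 active = inhibition above the campaign's mean inhibition across all tested compounds plus 3 SD, cut at about 9.5% in these data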;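 also: 0% = DMSO only and 100% = 100 µM cantharidin control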
PP1 counter = PP1-alpha phosphatase inhibitors, primary screen, counter-screen for PP5 inhibitor project, biochemical, fluorescence, OMFP substrate, single point. Serine/threonine-protein phosphatase PP1-alpha catalytic subunit (Homo sapiens), P62136. 0.9% of 320,000 active. purified PP1alpha. inhibition, % at 6.7 µM;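 active = inhibition above the mean inhibition of all tested compounds plus 3 SD, computed separately for each screening campaign, cut at about 15% in these data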
Target sequence (P62136 whole entry, looked up): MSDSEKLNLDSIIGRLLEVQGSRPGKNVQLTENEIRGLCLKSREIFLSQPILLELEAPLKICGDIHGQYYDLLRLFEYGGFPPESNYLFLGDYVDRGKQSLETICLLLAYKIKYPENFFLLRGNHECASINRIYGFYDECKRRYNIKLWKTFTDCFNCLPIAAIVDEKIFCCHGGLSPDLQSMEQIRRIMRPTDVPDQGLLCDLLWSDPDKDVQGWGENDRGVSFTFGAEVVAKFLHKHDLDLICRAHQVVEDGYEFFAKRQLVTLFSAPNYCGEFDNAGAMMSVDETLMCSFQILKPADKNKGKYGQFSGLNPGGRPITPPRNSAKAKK
PAFAH1B3 inh = PAFAH1B3 enzyme inhibitors, primary screen, biochemical, fluorescence polarization, human. Platelet-activating factor acetylhydrolase IB subunit alpha1 (Homo sapiens), Q15102. recombinant PAFAH1B3, FP-rhodamine probe. inhibition, % at 3.39 µM. 0.28% of 340,000 active. AID 492972, 2010;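 active = inhibition above the screen-wide average of all tested compounds plus 3 SD, cut at about 25% in these data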;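 also: 0% = enzyme with DMSO only and 100% = wells lacking PAFAH1B3 protein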
Target sequence (Q15102 whole entry, looked up): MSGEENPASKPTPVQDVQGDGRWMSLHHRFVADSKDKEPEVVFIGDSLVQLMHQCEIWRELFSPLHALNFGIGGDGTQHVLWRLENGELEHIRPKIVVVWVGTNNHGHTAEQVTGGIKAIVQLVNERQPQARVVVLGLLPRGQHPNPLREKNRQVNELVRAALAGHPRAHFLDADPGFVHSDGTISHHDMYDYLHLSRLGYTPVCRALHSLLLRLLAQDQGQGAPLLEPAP
pPAFAH inh = pPAFAH enzyme inhibitors, primary screen, biochemical, fluorescence polarization, human. Platelet-activating factor acetylhydrolase (Homo sapiens), Q13093. recombinant pPAFAH, FP-rhodamine probe fluorescence polarization. inhibition, % at 3.39 µM. 1.5% of 330,000 active. AID 463082, 2010;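 active = inhibition above the mean inhibition across the screen plus 3 SD, cut at about 25% in these data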;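 also: inhibitors block binding of the rhodamine activity-based probe so polarization drops; 0% = enzyme with DMSO and 100% = wells lacking pPAFAH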
PP5 conf = PP5 phosphatase inhibitors, confirmation, biochemical, fluorescence, human; shares compounds with PP5 primary; Purified PP5, fluorogenic phosphatase substrate; inhibition, % at 6.7 µM; 22% of 460 active; AID 2331, 2010; in the data active = inhibition above about 9.5%
PP1 counter 3x = PP1 phosphatase inhibitors, counter-screen for PP5 inhibitor project, biochemical, fluorescence, triplicate; 4% of 460 active; AID 2355, 2010; inhibition, % at 6.7 µM; shares compounds with PP5 primary; PP1 enzyme, fluorescent phosphatase substrate; in the data active = inhibition above about 16%
* = called active by the depositor; · = not tested or not shown. Shown are actives, neighbours in structure and some others; about 3.4% of the full set was active somewhere.

SMILES | PAFAH2 FP inh | PAFAH1B2 FP inh | PP5 primary | PP1 counter | PAFAH1B3 inh | pPAFAH inh | PP5 conf | PP1 counter 3x
CCCOC(=O)c1c(-c2ccc(C)cc2C)csc1NC(=O)C1C2CCC(O2)C1C(=O)O (configuration not stated) | 16.9 | 22.8 | 10.8* | 2.9 | 11.3 | 18.0 | -1.4 | 5.4
CCOC(=O)c1c(C)[nH]c(C)c1C(=O)COC(=O)/C=C/c1cccc(C(F)(F)F)c1 | -4.7 | -0.3 | 11.5* | 1.6 | 12.6 | -1.5 | 8.0 | 9.1
Cc1cccc(OCc2ccccc2)n1 | -0.2 | 0.5 | · | · | 6.8 | · | · | ·
CC(C)CN=c1cc(-c2ccccc2)oc2ccc(Cl)cc12 | -0.4 | 0.8 | 1.8 | 17.1* | 3.4 | 11.3 | · | ·
CCC(=O)Nc1cccc(NC(=O)CSc2nnc(-c3ccc(NS(C)(=O)=O)cc3)n2CC)c1 | -1.9 | 1.6 | 9.7* | 2.4 | 3.8 | 4.3 | -4.2 | -5.0
O=C(N1CCOCC1)N1CCN(C(c2ccccc2)c2ccccc2)CC1 | -4.7 | 4.1 | 10.5* | -4.4 | 4.6 | 5.0 | -2.3 | -3.8
O=C(Cn1c(NCCO)nc2ccccc21)c1ccco1 | 1.0 | 6.6 | 10.2* | -5.3 | -4.5 | 5.7 | -5.4 | -4.5
COc1cc([N+](=O)[O-])cc(/C=N/NC(=O)c2ccc(C)nc2)c1O | -9.2 | 12.2 | 4.8 | 24.3* | 19.2 | 6.0 | · | ·
NC(=O)C1CCN(C(=O)CCC(=O)N2CCOc3ccc(Cl)cc32)CC1 | 5.4 | 5.7 | -0.4 | -4.0 | 8.0 | 3.2 | · | ·
O=S(=O)(NN=C1CCCCCC1)c1ccccc1 | -5.4 | 1.0 | -4.9 | -3.0 | 11.7 | -3.1 | · | ·
O=C(CN1C(=O)c2ccccc2C1=O)Nc1cccc(S(=O)(=O)Nc2ccccc2Cl)c1 | 0.2 | 0.3 | 11.7* | -3.9 | 5.7 | 6.3 | -0.8 | 1.2
O=C(CS(=O)(=O)c1ccc(Cl)c(Cl)c1)Nc1ccccc1Cl | 6.7 | 4.5 | 11.0* | 1.4 | 0.6 | 1.3 | -4.3 | -2.8
CCN(CC)c1ccc(C(=O)NC(=S)Nc2cc(S(=O)(=O)N3CCOCC3)ccc2-n2cncn2)cc1 | -11.0 | -2.5 | 17.6* | -4.5 | -2.4 | 6.5 | -4.4 | 3.3
CC(C)C[C@H]1CNC(=S)N1CC1CCCN1C[C@H](CC(C)C)N1C[C@H](CC(C)C)N(CCc2ccccc2)C1=S (some centres not stated) | 7.3 | 6.2 | · | · | 9.9 | · | · | ·
CCC(C)(O)c1[nH]c2ccc(C(=O)OC)cc2c1C (configuration not stated) | 3.7 | -3.3 | -1.5 | 0.5 | 3.0 | 2.5 | · | ·
CCOC(=O)c1cc(/C(C)=N/OC(=O)c2ccc(Cl)cc2)on1 | · | · | -1.7 | -2.4 | · | 4.5 | · | ·
C=CCn1c(SCC(=O)c2cccs2)nc2sc(C)cc2c1=O | 1.2 | 0.2 | 0.2 | 1.5 | 3.7 | 25.2* | · | ·
O=C(COC(=O)c1sc2cc(Cl)ccc2c1Cl)Nc1ncc(Cl)cc1Cl | · | · | -3.4 | -10.9 | · | 16.5 | · | ·
COc1ccc(NC(=O)NCCCCc2ccccc2)c(OC)c1 | 2.9 | 0.4 | 3.2 | -1.1 | 4.0 | 4.7 | · | ·
COc1ccc(NC(=O)CCC(=O)N2CCCC2)c([N+](=O)[O-])c1 | 0.0 | 5.3 | 0.7 | 2.5 | 7.1 | 1.7 | · | ·
CC(C)CNS(=O)(=O)c1ccc(CCC(=O)NCCc2ccccc2)cc1 | 1.4 | 2.8 | -0.9 | -2.1 | -0.3 | 6.8 | · | ·
COc1ccc(S(=O)(=O)CC(=O)Nc2ccccc2Cl)cc1 | 3.3 | 0.5 | 2.8 | -2.8 | -2.7 | -0.1 | · | ·
COC(=O)CCC(=O)OC1(C)C(=O)C=C2C=C(C3CC3)OC=C2C1=O (configuration not stated) | · | · | 2.7 | 3.6 | · | 26.3* | · | ·
COCC(C)n1c(-c2ccc3c(c2)NC(=O)CO3)csc1=Nc1ccc(OC(F)F)cc1 (configuration not stated) | 3.8 | 7.4 | 12.2* | 2.8 | 2.5 | 0.3 | 1.7 | 2.6
COc1cc(C=O)ccc1OCCSc1ccc(Cl)cc1 | 0.7 | 55.5* | 15.2* | 0.5 | 1.4 | 20.9 | -1.1 | -1.1
SMILES | PAFAH2 FP inh | PAFAH1B2 FP inh | PP5 primary | PP1 counter | PAFAH1B3 inh | pPAFAH inh | PP5 conf | PP1 counter 3x
O=[N+]([O-])c1ccccc1C(O)Cc1ccccn1 (configuration not stated) | 2.5 | 5.2 | · | · | 0.1 | · | · | ·
O=C(Nc1cccc(Br)c1)c1cccc(OC(=S)N2CCOCC2)c1 | -4.5 | 0.6 | 4.8 | 4.3 | 11.6 | -1.7 | · | ·
C/C(=N\OC(=O)c1ccc(F)cc1)c1sc(-c2ccc(Cl)cc2)nc1C | 0.1 | 2.6 | -1.0 | -1.6 | 2.7 | 2.5 | · | ·
COCCNC(=O)CSc1ccccc1C(=O)NC1CCCc2ccccc21 (configuration not stated) | 13.5 | -0.7 | 3.5 | 0.8 | 1.9 | -0.5 | · | ·
CC(C)(C)OC(=O)C[C@H]1C/C=C\C[C@@H](CC(=O)N(CCO)Cc2ccccc2)C(=O)N[C@H](Cc2c[nH]c3ccccc23)COC1=O | 5.8 | 2.6 | · | · | 6.5 | 12.6 | · | ·
O=C(O)c1cc(N/N=C/c2ccncc2)ccc1Cl | 0.0 | 3.5 | 10.9* | -7.6 | 4.4 | -2.6 | -0.3 | -2.1
CC(=O)CCc1ccc(OCC(=O)Nc2cccc(S(=O)(=O)N(C)c3ccccc3)c2)cc1 | -3.1 | 2.5 | · | · | -2.5 | · | · | ·
COCCN1C=C2C(=O)C(C)(OC(=O)CCC(=O)OC)C(=O)C=C2C=C1C1CC1 (configuration not stated) | 7.1 | 5.2 | 17.3* | 6.5 | 12.2 | -2.8 | 42.8* | 16.8*
COc1cccc(=O)c2c(C)n(-c3cc(C)cc(C)c3)c(C)c12 | 58.8* | 7.2 | 2.6 | 4.6 | -0.4 | 23.5 | · | ·
Cc1cc(=O)[nH]c(N/N=C/c2cc(C)n(-c3ccccc3)c2C)n1 | 0.9 | 1.9 | 0.6 | 5.7 | -1.6 | 31.3* | · | ·
CN(C(=O)c1cccnc1)c1nnc(-c2cnccn2)s1 | 3.1 | 2.1 | 1.6 | -5.4 | -2.7 | 4.8 | · | ·
